Measured values from the OligoGym collection.

target: FAM178A; test: pooled miR-30 sensor sort-seq; sequence = guide strand; conditions: shRNA
Also: reference of the scale not given here.

Point of comparison: TTTTTCTTGAGAGATGTCCATT, sensor-assay potency score (higher = more potent) -1.17. Against it:
- TAGACAATCTACTTCCTCCATA — higher, -0.597
- TAGTTTTGTCTCCTTCTCCTTT — higher, -0.485
- TATACCATGATCTTCATGGTGC — higher, 0.577
- TATGTCTTCTTGTAGTTGCTTC — higher, 0.216
- TTTAATTGCAGACTTTTCCTGA — higher, 0.605
- TAAGAAGCTAGTGACAACTGGA — higher, 0.82
- TTTCTTTAGAAATTCCTTGTGC — higher, 0.466
- TTTAGTTCTCGTTCTCTGCAGT — higher, -0.0234
- TATTGAAAAACACAGCTGCTAC — higher, -0.444

target: FAM181A; test: as above; conditions: shRNA

Point of comparison: TCGGATGCCATCACCAGGGGGC, sensor-assay potency score (higher = more potent) -0.489. Against it:
- TTGATGTCGCTGGACGCCAGGT — lower, -1.09
- TTTTCAGGTAGGGCTCAGCAGC — lower, -1.38
- AAATCCAGGAGCAGCCTCCTGG — lower, -1.06
- TTGCGATGGTCCACGGAGCGGC — lower, -0.977
- TTTTCTTACCCTCATAGGGAGG — lower, -1.8
- AACAAGAACAACAACTGAGATT — lower, -1.01
- ATCTTCACATCACTGTCGGATG — lower, -1.37
- TTAGCAAGACATTCCTCCCTGT — higher, 0.483
- TAGCAAGACATTCCTCCCTGTA — lower, -0.518
- AAGAACAAGAACAACAACTGAG — higher, 0.506
- TACTTCTGGGAGAAGCGCTTGA — higher, -0.152

target: FAM181B; test: as above; conditions: shRNA

Point of comparison: TTGTTTTAACACTTGAGGTTGT, sensor-assay potency score (higher = more potent) 0.449. Against it:
- TTCTTGACTCCTCTGGTCCAGT — lower, -0.871
- TACACTAAATACACTGACCTTC — lower, -0.096
- TTTGTTTTAACACTTGAGGTTG — lower, -0.289
- TAAATACACTGACCTTCGCTGA — lower, -0.839
- TTTTGTTTTAACACTTGAGGTT — lower, 0.0361
- TTGTGATTAAACAATCCCCAAC — lower, -1.56
- TCATCGTCCTCGAAACAGCAGC — lower, -1.07
- TTGGTTTCTTGACTCCTCTGGT — higher, 0.637
- TTGATGTTGCTGGACGCCGAGT — lower, -1.34
- TGAAGCTGAGTAGATCGCGGGT — lower, -0.406
- TTCACCTTCCGCTTCGACTTGC — lower, 0.326

target: FAM194A; test: as above; conditions: shRNA

Point of comparison: TTAGTTTCGACTCTTCTGGATT, sensor-assay potency score (higher = more potent) -1.18. Against it:
- TTATTGTCTTCATTATATCTTG — higher, -0.455
- TTTAGTTTCGACTCTTCTGGAT — higher, 0.0335
- TAGAATATTTGTGTTGTCCCAT — higher, 0.0372
- TTATATCTTGCTTTATACCAGA — higher, -0.69
- TTAAGCGCTTTGAATCATCTTC — higher, -0.166
